Reference: PubChem BioAssay (NCATS)
Records with an inconclusive call do not appear. Calls of active or inactive are those of the source. Calls follow the shape of the dose curve; as a rule, active = well fitted curve in the direction sought with a large enough effect; inconclusive = small, poorly fitted or top-dose-only effect, or another doubt; inactive = no such curve, though single readings can be large; an effect the other way counts as inactive or inconclusive.

Legend:
[1] = tested on: NIH3T3; experiment: qHTS assay to identify novel small-molecules to repurpose for Merkel cell carcinoma treatment (AID 1296009); settings: MCC and control cell lines, CellTiter-Glo viability, 72 h; at 44.8 µM (top of the series) unless noted; also: nearly all actives have a fitted effect of over 60% in size
Outline: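 Luminescence from CellTiter-Glo, read 10 min after addition at room temperature, reported viability following a 72 hr, 37 degree celsius treatment with NPC or MIPE compounds in titration; values normalized to plate controls.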

[2] = tested on: C33A; experiment: Primary qHTS to identify gynecologic anti-cancer compounds using libraries of approved drugs and bioactive compounds (AID 1345084); settings: Gynecologic cancer cell panel viability, ATPlite luminescence, 48 h; series mostly up to 57.5 µM; also: % is scaled to controls: 0 for no effect and ±100 for the full control effect; nearly all actives have a fitted effect of over 55% in size
Outline: (§1)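 Cells, 1,000 per well, were allowed to settle for 16 h at 37 C before compound addition. Five concentrations were tested for 48 h, and viability was read by ATPlite luminescence after 15 min at room temperature.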

[3] = tested on: CAOV3; experiment: as above; settings: Gynecologic cancer cell panel viability, ATPlite luminescence, 48 h; series mostly up to 57.5 µM
Outline: as §1

[4] = tested on: CASKI; experiment: as above; settings: Gynecologic cancer cell panel viability, ATPlite luminescence, 48 h; series mostly up to 57.5 µM
Outline: as §1

[5] = tested on: Es-2; experiment: as above; settings: Gynecologic cancer cell panel viability, ATPlite luminescence, 48 h; series mostly up to 57.5 µM
Outline: as §1

[6] = tested on: HeLa; experiment: as above; settings: Gynecologic cancer cell panel viability, ATPlite luminescence, 48 h; series mostly up to 57.5 µM
Outline: as §1

[7] = tested on: Hek293T; experiment: as above; settings: Gynecologic cancer cell panel viability, ATPlite luminescence, 48 h, control line for the selectivity index; series mostly up to 57.5 µM
Outline: as §1

[8] = tested on: JEG-3; experiment: as above; settings: Gynecologic cancer cell panel viability, ATPlite luminescence, 48 h; series mostly up to 57.5 µM
Outline: as §1

[9] = tested on: OV90; experiment: as above; settings: Gynecologic cancer cell panel viability, ATPlite luminescence, 48 h; series mostly up to 57.5 µM
Outline: as §1

[10] = tested on: PA-1; experiment: as above; settings: Gynecologic cancer cell panel viability, ATPlite luminescence, 48 h; series mostly up to 57.5 µM
Outline: as §1

[11] = tested on: Tov-21-G; experiment: as above; settings: Gynecologic cancer cell panel viability, ATPlite luminescence, 48 h; series mostly up to 57.5 µM
Outline: as §1

[12] = tested on: Tov112D; experiment: as above; settings: Gynecologic cancer cell panel viability, ATPlite luminescence, 48 h; series mostly up to 57.5 µM
Outline: as §1

OC[C@@]1(O)CO[C@@H](OC[C@H]2O[C@@H](OCc3ccccc3)[C@H](O)[C@@H](O)[C@@H]2O)[C@@H]1O
inactive: outcome [1] inactive [at 17.4 µM] | Potency [2] | Potency [3] | outcome [4] | Potency [5] | Potency [6] | Potency [7] | Potency [8] | Potency [9] | Potency [10] | Potency [11] | Potency [12]

CCCCOc1nc(N)c2c(n1)N(Cc1cccc(CN3CCCC3)c1)CC(=O)N2
inactive: outcome [1] | Potency [2] | Potency [3] | outcome [4] | Potency [5] | Potency [6] | Potency [7] | Potency [8] | Potency [9] | Potency [10] | Potency [11] | Potency [12]

CC1CCC2(C(=O)O)CCC3(C)C(=CCC4C5(C)C[C@@H](O)[C@@H](O)C(C)(CO)C5CCC43C)C2C1(C)O (stereo partly drawn)
inactive: outcome [1] inactive [at 17.4 µM] | Potency [2] | Potency [3] | outcome [4] | Potency [5] | Potency [6] | Potency [7] | Potency [8] | Potency [9] | Potency [10] | Potency [11] | Potency [12]

CCOC(=O)c1ccc(NC2CCCCC2)c(N)c1
inactive: outcome [1] | Potency [2] | Potency [3] | outcome [4] | Potency [5] | Potency [6] | Potency [7] | Potency [8] | Potency [9] | Potency [10] | Potency [11] | Potency [12]

CCOc1ncc(S(=O)(=O)N2CCN(CC)CC2)cc1-c1nc2c(CC)n(CCOC)nc2c(=O)[nH]1
inactive: outcome [1] | Potency [2] | Potency [3] | outcome [4] | Potency [5] | Potency [6] | Potency [7] | Potency [8] | Potency [9] | Potency [10] | Potency [11] | Potency [12]

COC(=O)c1cc(OC)cc(OC)c1C(=O)c1c(OC)cc2c(c1O)C1CCC(O)C(C)(O2)O1 (stereo not drawn)
inactive: outcome [1] inactive [at 17.4 µM] | Potency [2] | Potency [3] | outcome [4] | Potency [5] | Potency [6] | Potency [7] | Potency [8] | Potency [9] | Potency [10] | Potency [11] | Potency [12]

C=CC1(C)C=C2CC[C@H]3[C@@](C)(C(=O)O)CCC[C@]3(C)C2CC1 (stereo partly drawn)
inactive: outcome [1] | Potency [2] | Potency [3] | outcome [4] | Potency [5] | Potency [6] | Potency [7] | Potency [8] | Potency [9] | Potency [10] | Potency [11] | Potency [12]

C/C=C(\C)C(=O)OC[C@H]1O[C@H](O[C@H]2O[C@H](CO)[C@@H](O)[C@H](O)[C@H]2O[C@@H]2O[C@H](CO)[C@@H](O)[C@H](O)[C@H]2O)[C@H](O[C@@H]2O[C@H](CO)[C@@H](O)[C@H](O)[C@H]2O)[C@@H](O)[C@@H]1O
inactive: outcome [1] inactive [at 17.4 µM] | Potency [2] | Potency [3] | outcome [4] | Potency [5] | Potency [6] | Potency [7] | Potency [8] | Potency [9] | Potency [10] | Potency [11] | Potency [12]

C=C1C(OC(C)=O)[C@@]23CCC4[C@](C)(C(=O)O)CCC[C@@]4(C)[C@]2(O)CC[C@H]1C3 (stereo partly drawn)
inactive: outcome [1] | Potency [2] | Potency [3] | outcome [4] | Potency [5] | Potency [6] | Potency [7] | Potency [8] | Potency [9] | Potency [10] | Potency [11] | Potency [12]

CC1(C)CC[C@]2(C(=O)O[C@@H]3O[C@H](CO[C@@H]4O[C@H](CO[C@@H]5O[C@H](CO)[C@H](O)[C@H](O)[C@H]5O)[C@@H](O)[C@H](O)[C@H]4O)[C@@H](O)[C@H](O[C@@H]4O[C@H](CO)[C@@H](O)[C@H](O)[C@H]4O)[C@H]3O)[C@H](O)C[C@]3(C)C(=CCC4[C@@]5(C)CC[C@H](O[C@@H]6OC[C@@H](O)[C@H](O)[C@H]6O)[C@@](C)(C(=O)O)C5CC[C@]43C)[C@@H]2C1 (stereo partly drawn)
inactive: outcome [1] inactive [at 9.27 µM] | activity change, negative = cytotoxicity [2] 12.5% [at 6.55 µM] | activity change, negative = cytotoxicity [3] 1.69% [at 6.55 µM] | activity change, negative = cytotoxicity [4] -1.12% [at 6.55 µM] | activity change, negative = cytotoxicity [5] -9.51% [at 6.55 µM] | activity change, negative = cytotoxicity [6] 2.81% [at 6.55 µM] | activity change, negative = cytotoxicity [7] -1.44% [at 6.55 µM] | activity change, negative = cytotoxicity [8] -1.76% [at 6.55 µM] | activity change, negative = cytotoxicity [9] 12% [at 6.55 µM] | activity change, negative = cytotoxicity [10] 14% [at 6.55 µM] | activity change, negative = cytotoxicity [11] 9.11% [at 6.55 µM] | activity change, negative = cytotoxicity [12] 3.01% [at 6.55 µM]

CC1CCC2(NC1)OC1C(O)C3C4CCC5CC(O[C@@H]6O[C@H](CO)[C@@H](O)[C@H](O)[C@H]6O[C@@H]6O[C@@H](C)[C@H](O)[C@@H](O)[C@H]6O)CCC5(C)C4CCC3(C)C1C2C (stereo partly drawn)
inactive: outcome [1] inactive [at 17.4 µM] | Potency [2] | Potency [3] | outcome [4] | Potency [5] | Potency [6] | Potency [7] | Potency [8] | Potency [9] | Potency [10] | Potency [11] | Potency [12]

C=CCc1ccc(O[C@@H]2O[C@H](CO)[C@@H](O)[C@H](O)[C@H]2O)c(O[C@@H]2O[C@H](CO)[C@@H](O)[C@H](O)[C@H]2O)c1
inactive: outcome [1] inactive [at 17.4 µM] | Potency [2] | Potency [3] | outcome [4] | Potency [5] | Potency [6] | Potency [7] | Potency [8] | Potency [9] | Potency [10] | Potency [11] | Potency [12]

O=C(O)/C=C/c1ccc(O[C@@H]2O[C@H](CO)[C@@H](O)[C@H](O)[C@H]2O)cc1
inactive: outcome [1] | Potency [2] | Potency [3] | outcome [4] | Potency [5] | Potency [6] | Potency [7] | Potency [8] | Potency [9] | Potency [10] | Potency [11] | Potency [12]

COCCN1CCC(C(=O)NO)(S(=O)(=O)c2ccc(Oc3ccc(OC(F)(F)F)cc3)cc2)CC1
inactive: outcome [1] | Potency [2] | Potency [3] | outcome [4] | Potency [5] | Potency [6] | Potency [7] | Potency [8] | Potency [9] | Potency [10] | Potency [11] | Potency [12]
